Results published in PubChem BioAssay AID602393 (Broad Institute, 2012).
Hit rate of the full screen: of about 350,000 compounds, about 7,000 (2%) were called active. Cut-off read from the data, not from the text of the source: active = activation above about 40%; inconclusive = no clear call, values can overlap the other calls; inactive = below that. Shown is part of a subset that was picked to be rich in actives.

Experiment: Bmi1 luciferase reporter increase in mESCs, primary screen, esBAF inhibitor project, mouse ES cells, Bmi1 luciferase knock-in, single point (AID 602393);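 note: 0% = median of the plate's neutral control wells and 100% = double that signal; a rise in the Bmi1 reporter signal indicates esBAF inhibition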
Conditions: 24 h, at 12.5 µM, hits give high values, 100% = twice the neutral-well signal

Compound	reporter increase
Cn1c(CNc2nc(-c3ccccc3)cs2)nnc1SCC(=O)c1ccccc1	6.92% (inactive)
C[C@H]1CN([C@@H](C)CO)S(=O)(=O)c2ccc(C3=CCCC3)cc2O[C@@H]1CN(C)Cc1ccccc1	1.2% (inactive)
Cc1ccc(S(=O)(=O)Nc2ccc3c(c2)C(=O)N([C@H](C)CO)C[C@H](C)[C@@H](CN(C)S(=O)(=O)c2cn(C)cn2)OCCCC[C@H](C)O3)cc1	-6.8% (inactive)
Cc1cccc(C)c1NC(=O)COC(=O)c1ccccc1O	0.59% (inactive)
CCCCSc1nc2ccccc2[nH]1	56.3% (active)
Cc1cccc(NC(=O)COc2ccccc2C)n1	44.4% (active)
COC(=O)c1ccc(CNC(=O)c2ccc(S(=O)(=O)N3CCCCCC3)cc2)cc1	1.32% (inactive)
COc1cccc(NC(=O)Nc2ccc3c(c2)C(=O)N(C)[C@@H]2CC[C@@H](CC(=O)NCCc4ccccc4)O[C@H]2CO3)c1	4.83% (inactive)
CCCN(C)C[C@@H]1Oc2cc(C#Cc3ccc(F)cc3)ccc2S(=O)(=O)N([C@H](C)CO)C[C@H]1C	-2.93% (inactive)
CCN(CC)C(=O)C1=C(C)N(Cc2ccc(OC)cc2)C(=O)C(CC(=O)NCc2ccco2)C1 (centres undefined)	-3.89% (inactive)
CCn1c(SCC(=O)c2ccc(Cl)s2)nnc1-c1cccs1	46% (active)
O=C(COC(=O)c1ccc(O)cc1O)NC(=O)c1ccccc1	-3.35% (inactive)
COc1ccc(CN(C)C[C@@H]2OCCCC[C@H](C)Oc3ccc(NS(=O)(=O)c4ccc(F)cc4)cc3C(=O)N([C@@H](C)CO)C[C@@H]2C)cc1	-7.82% (inactive)
CNC[C@H]1Oc2ccc(NS(=O)(=O)c3ccccc3)cc2CC(=O)N([C@H](C)CO)C[C@@H]1C	-1.73% (inactive)
CCOC(=O)c1ccccc1CN1C(=O)c2ccccc2S1(=O)=O	0.163% (inactive)
Cc1noc(C)c1S(=O)(=O)N(C)C[C@H]1OCCCC[C@@H](C)Oc2ccc(NC(=O)c3ccccc3)cc2C(=O)N([C@@H](C)CO)C[C@H]1C	5.48% (inactive)
Cc1ccc(-c2cc(=O)c3ccc(F)cc3[nH]2)cc1	47.2% (active)
Cc1ccc(CNC(=O)CCNC(=O)Cn2ccc3ccccc3c2=O)cc1	-7.21% (inactive)
COc1cccc(C(=O)OCC(=O)c2[nH]c(C)c(C(C)=O)c2C)c1	8.69% (inactive)
CCOC(=O)c1cn(CC(=O)Nc2ccc(C(C)C)cc2)nn1	-4.55% (inactive)
Cc1ccc(C(=O)Nc2ccc3c(c2)OCO3)cc1S(=O)(=O)N1CCCCC1	57% (active)
CC(=O)c1ccc(N2Cc3ccccc3C2)cc1	23.9% (inactive)
C[C@H]1CN([C@@H](C)CO)C(=O)c2cc(C#CC(C)(C)O)cnc2O[C@H]1CN(C)C(=O)CC1CC1	2.32% (inactive)
C[C@H]1CN([C@@H](C)CO)S(=O)(=O)c2ccc(-c3cncnc3)cc2O[C@H]1CN(C)Cc1ccncc1	0.176% (inactive)
CCOc1ccc2cc(C#N)c(SCC(=O)OC)nc2c1	66.4% (active)
CN1C(=O)c2cc(NC(=O)Nc3ccccc3F)ccc2OC[C@H]2O[C@@H](CC(=O)Nc3cccc(Cl)c3)CC[C@@H]21	20.4% (inactive)
COc1cccc(C(O)c2nc(-c3ccc(C)c(C)c3)cs2)c1 (centres undefined)	3.8% (inactive)

Compound	reporter increase
O=C(CN1CCOCC1)N[C@@H]1CC[C@@H](CCn2cc(C3CCCCC3)nn2)O[C@@H]1CO	-5.48% (inactive)
C[C@@H]1CCCCO[C@H](CN(C)Cc2ccc(Cl)c(Cl)c2)[C@H](C)CN([C@@H](C)CO)C(=O)c2cc(NC(=O)C3CCCCC3)ccc2O1	1.62% (inactive)
CC(=O)c1cccc(NC(=S)N2CCCC2)c1	3.72% (inactive)
O=C(Nc1ccc(Cl)c(Cl)c1)c1ccccc1NC(=O)C1CC=CCC1C(=O)O (centres undefined)	92.4% (active)
CCCC(=O)Nc1ccc2c(c1)C(=O)N(C)[C@@H]1CC[C@H](CC(=O)Nc3cn(C)nc3C)O[C@H]1CO2	-3.47% (inactive)
C[C@H](CO)N1C[C@H](C)[C@@H](CN(C)CC2CCCCC2)Oc2ccc(NS(=O)(=O)c3cccs3)cc2CC1=O	-1.82% (inactive)
O=C(NCc1ccccn1)c1cc(-c2ccccc2Cl)on1	54.4% (active)
COc1ccc(-c2nnc(SC(=O)N3c4ccccc4Sc4ccccc43)o2)cc1	2.78% (inactive)
CCCNC(=O)[C@H]1[C@H](CO)[C@H]2Cn3c(ccc(C4=CCCC4)c3=O)[C@H]2N1C(=O)CC1CC1	-1.14% (inactive)
C[C@H]1CN([C@@H](C)CO)C(=O)Cc2cc(NC(=O)Nc3ccc(F)cc3)ccc2O[C@H]1CN(C)S(=O)(=O)c1ccc(F)cc1	1.01% (inactive)
O=C(NNC(=O)c1cc2c(s1)CCCC2)c1ccccc1	40.9% (active)
Cc1nc2ccccc2c(-c2ccccc2)c1C(=O)c1ccccc1	-1.09% (inactive)
C[C@@H]1CCCCO[C@@H](CN(C)C(=O)Cc2ccccc2)[C@H](C)CN([C@@H](C)CO)C(=O)c2cc(NC(=O)Nc3ccc(F)cc3)ccc2O1	1.88% (inactive)
CNC[C@H]1Oc2ncc(-c3ccccc3C)cc2C(=O)N([C@@H](C)CO)C[C@@H]1C	-1.27% (inactive)
Cc1ccc(NC(=O)C(=O)NCc2ccco2)c(C)c1	47.2% (active)
COc1ccc2c(c1)CCc1c(C(=O)N3CCc4ccccc4C3)noc1-2	26.1% (inactive)
CCC1C(=O)NCCN1C(=O)c1ccc2nc(Cc3ccc(OC)cc3)oc2c1 (centres undefined)	0.998% (inactive)
C[C@@H]1CN([C@@H](C)CO)C(=O)c2cc(NC(=O)Nc3ccc4c(c3)OCO4)ccc2O[C@@H](C)CCCCO[C@@H]1CN(C)C(=O)Nc1ccc2c(c1)OCO2	64.3% (active)
CC(=O)c1c(C)[nH]c(C(=O)COC(=O)CCOc2ccc(C)cc2)c1C	-8.22% (inactive)
C[C@@H]1CN([C@H](C)CO)C(=O)c2cc(-c3ccncc3)cnc2O[C@H]1CN(C)C	2.47% (inactive)
O=C(NCC1CCCCC1)NCC1CCCCC1	44.8% (active)
N=c1c2c(-c3ccccc3)c(-c3ccccc3)n(Cc3ccccc3)c2ncn1CCCO	-11.6% (inactive)
CCc1sc(C(=O)N2CCN(CC(=O)Nc3cccc(F)c3)CC2)cc1C	79.7% (active)
C[C@@H]1CN([C@@H](C)CO)C(=O)Cc2cc(NC(=O)Nc3cccc4ccccc34)ccc2O[C@H]1CN(C)S(=O)(=O)c1ccc(Cl)cc1	-0.13% (inactive)
C[C@@H]1CN([C@H](C)CO)S(=O)(=O)c2ccc(-c3cncnc3)cc2O[C@@H]1CN(C)Cc1ccccn1	-3.4% (inactive)
O=C(Cn1c(NCCO)nc2ccccc21)c1ccc(Cl)cc1Cl	-0.748% (inactive)
COC(=O)CSc1nc(C)c2ccc(OC)cc2n1	-3.51% (inactive)
